# High-throughput results: PubChem BioAssay, National Center for Advancing Translational Sciences (NCATS)
# Hsp90 Hop PPI = changes Hsp90-Hop TPR2A binding signal, up or down | 71,000 tested, 0.44% active | AlphaScreen TPR2A-His6 binding biotin-Hsp90 C-terminal peptide | Potency, µM (highest dose often 57 µM), for inactives: at the highest dose activity change, negative = inhibition; active means well fitted curve in either direction with a large enough effect; inconclusive means small, poorly fitted or top-dose-only effect, or another doubt
# Tau fil binding = tau filament binding; recombinant tau filaments, thioflavin S fluorescence, 15 h; filaments grown with octadecylsulfate alongside compound; Potency, µM (highest dose often 57.1 µM), for the others: top-dose activity change, negative = inhibition; 71,000 tested, 2% active;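 further: actives lower thioflavin S fluorescence by blocking filaments or displacing dye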
# Target sequence (P10636 whole entry, looked up): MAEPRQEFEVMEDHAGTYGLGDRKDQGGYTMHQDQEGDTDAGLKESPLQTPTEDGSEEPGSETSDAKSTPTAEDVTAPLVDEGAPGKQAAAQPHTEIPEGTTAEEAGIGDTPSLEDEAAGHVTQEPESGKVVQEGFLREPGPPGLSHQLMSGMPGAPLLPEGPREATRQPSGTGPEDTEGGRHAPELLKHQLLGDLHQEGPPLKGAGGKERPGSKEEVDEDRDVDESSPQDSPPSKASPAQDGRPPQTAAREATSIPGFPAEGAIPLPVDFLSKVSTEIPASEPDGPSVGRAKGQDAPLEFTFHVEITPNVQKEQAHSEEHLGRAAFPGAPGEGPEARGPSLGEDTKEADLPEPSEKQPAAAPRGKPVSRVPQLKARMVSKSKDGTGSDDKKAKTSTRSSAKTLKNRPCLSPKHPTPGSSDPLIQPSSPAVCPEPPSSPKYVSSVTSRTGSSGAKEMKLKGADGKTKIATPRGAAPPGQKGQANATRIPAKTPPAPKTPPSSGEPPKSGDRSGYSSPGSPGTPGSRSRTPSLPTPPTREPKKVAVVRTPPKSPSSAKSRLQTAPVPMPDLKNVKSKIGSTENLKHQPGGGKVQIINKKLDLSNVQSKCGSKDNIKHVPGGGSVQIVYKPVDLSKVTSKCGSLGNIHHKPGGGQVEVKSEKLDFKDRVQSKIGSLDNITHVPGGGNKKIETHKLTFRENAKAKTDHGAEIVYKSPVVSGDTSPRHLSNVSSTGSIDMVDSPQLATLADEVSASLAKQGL
#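 Recombinant tau protein (human, 1 uM final) plus 30 uM ODS in HEPES pH 7.4 with NaCl, DTT and thioflavine S. Compound present from the start; fluorescence at 510 nm after 15 h, 37 C.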
# PK Bst = pyruvate kinase (B. stearothermophilus) modulation; purified pyruvate kinase, luminescence ATP production; ribose 5-phosphate activator present at AC10; Potency, µM; 51,000 tested, 1.2% active; in the data active means potency below about 11 µM; inconclusive means mostly about 12 µM to 25 µM;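 the screen sought inhibitors and activators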;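 further: scaled between full activation by ribose 5 phosphate and full inhibition by luteolin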
# ERK AVP block = vasopressin-driven ERK pathway inhibition; Potency, µM (series often up to 57.5 µM), inactives show at the highest dose activity, negative = inhibition, most hits filed as inhibitors; AID 995; 72,000 tested, 0.99% active; HEK293-V1b, vasopressin-stimulated pERK AlphaScreen; further: nearly all actives have a fitted effect of over 55% in size
#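 HEK293 cells stably expressing V1b receptor, seeded overnight in 1% FBS, were treated with compounds for 30 min at 37C, then stimulated 5 min with 25 nM vasopressin; phospho-ERK read by AlphaScreen SureFire after lysis.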
# ALOX15 inhib = 15-hLO (ALOX15) enzyme inhibition. P16050. purified 15hLO-1, xylenol orange hydroperoxide absorbance. Potency, µM (highest dose often 57.1 µM), without a hit: at the top dose activity change, negative = inhibition, hits mostly inhibitors. 74,000 tested, 1.4% active; further: nearly all actives have a fitted effect of over 55% in size
#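 Quantitative HTS in 25 mM Hepes pH 7.5 containing 0.01% Triton X-100: human 15hLO-1 at 40 nM, arachidonic acid at 50 uM, 6 min turnover. Product quantified via ferrous oxidation/xylenol orange, 573:405 nm absorbance ratio.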
# FLuc inh = inhibitors of firefly luciferase; P08659; AID 411; purified firefly luciferase, luminescence, 8 min; Potency, µM (titrated, usually from 57.1 µM), inactives show at the highest dose activity change, negative = inhibition, actives largely listed as inhibitors; 72,000 tested, 2.2% active; further: nearly all actives have a fitted effect of over 40% in size
#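 Substrate buffer containing 10 uM ATP (pH 7.2 imidazole, Mg2+, KCl, detergent, BSA) is dispensed, compound pinned in, then luciferase/luciferin detector mix added. After 8 min at ambient temperature, light output is measured.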
# * hit, by the source's call; i = inactive; ? = inconclusive; / = not tested or not shown; ! = a repeat was not active; [ ] = another dose, or the depositor's remark. The list is not random: actives were taken first. Their share in the collection is about 6.1%. Unless noted, the call rests on the fitted dose curve; in most records, active means well fitted curve in the direction sought with a large enough effect; inconclusive means small, poorly fitted or top-dose-only effect, or another doubt; inactive means no such curve, though single readings can be large; an effect the other way counts as inactive or inconclusive. Unless noted, on the % scale 0 is the no-effect control and ±100 the full control effect; potency means the concentration at half of the fitted maximal effect.
SMILES,Hsp90 Hop PPI,Tau fil binding,PK Bst,ERK AVP block,ALOX15 inhib,FLuc inh
COc1cc2c(cc1NC(=O)c1cncc(Br)c1)oc1ccccc12,-1.2%,28.9%,>57,-22.2%,1.7%,1.0%
CC(=O)Nc1ccc(OC[C@@H](O)CNC(C)C)cc1,-3.7%,39.8µM*!,/,4.1%,?,-1.6%
Cc1nc(N=Nc2cc(S(=O)(=O)O)ccc2S(=O)(=O)O)c(COP(=O)(O)O)c(C=O)c1O,-5.2%,?,/,5.9%,-30.0%[25.6 µM],-0.4%
Cc1cc(OCc2ccc(F)cc2)nc(-c2ccccc2O)n1,25.1µM*,16.6%,/,89.4%,-2.3%,0.6%
CN=c1scc(C)n1/N=C/c1ccc2c(c1)OCO2,?,?,3.23*,?,7.3%,3.98µM*
CCOC(=O)c1ccc(NC(=O)CCc2nc(-c3ccccc3Cl)no2)cc1,19.5%,32.1%,>57,?,-23.2%,-0.3%
O=c1cc(-c2ccccc2)oc2cc(O)c(O)cc12,/,/,/,-30.0%,15.8µM*,/
COc1ccc(C2=NOC(CN3C(=O)c4ccccc4S3(=O)=O)C2)cc1 (stereo not given),0.2%,-6.6%,i,-5.0%,8.2%,15.8µM*
Cc1occc1C(=O)Nc1cccc2ccccc12,-3.5%,-18.9%,i,2.9%,-7.7%,25.1µM*
OCCN1CCN(c2nc(N3CCCCC3)nc(N3CCCCC3)n2)CC1,-5.8%[11 µM],3.98µM*,/,12.0%,0.0%[11.4 µM],0.8%
Cn1c(C(=O)Nc2ccc3c(c2)OCCO3)cc2sccc21,-15.1%,?,3.01*,-25.0%,-16.7%,3.16µM*
COCC(=O)Nc1ccc(Nc2ccccc2)cc1,-23.2%,7.94µM*,>57,?,-8.4%,-3.1%
CCOC(=O)Cc1csc(NC(=O)CSc2ncnc3c2cnn3-c2ccc(OC)cc2)n1,-4.4%,-4.6%,>57,5.01µM*,-18.7%,-24.7%
CS(=O)(=O)c1sc2nc(-c3cccs3)cc(-c3ccccc3)c2c1N,?,7.94µM*,>57,?,?,-1.2%
Cc1cnc(CNc2nc(-c3ccoc3)nc3ccccc23)cn1,-10.5%,-0.4%,/,?,8.2%,-3.1%[2.29 µM]
Cc1noc(C(=O)Nc2ccc3c(c2)OCO3)c1Cl,-9.2%,10µM*,/,-13.2%,-3.5%,12.6µM*
CNc1ccc(O)cc1,-6.4%,20µM*,/,-10.6%,?,/
COCC(=O)N1CCC2(CCCN(Cc3nccs3)C2)CC1,-2.2%,5.2%,/,14.7%,1.1%,3.5%[11.4 µM]
CCN(CC)C(=O)c1cc2sc3ccccc3c2s1,20.8%,71.0%,/,-26.5%,25.1µM*,?
O=C(c1cccn2c(=O)c3cc(Br)ccc3nc12)N1CCN(c2ccccn2)CC1,2.5%,12.3%,>57,14.5%,-11.7%,0.8%
COc1ccc2c(c1OC)C(=O)N(c1cccc(C(F)(F)F)c1)C2,4.7%,22.6%,i,-10.9%,-7.9%,12.6µM*
CC(C)=CCc1c2c(c3occ(-c4ccc(O)c(O)c4)c(=O)c3c1O)C=CC(C)(C)O2,-6.0%[11 µM],3.16µM*,/,?,3.98µM*,2.5%[11.4 µM]
CC(=O)Nc1ccc(N/C=C/C(=O)c2ccc(C)o2)cc1,-3.1%,24.7%,i,?,-2.9%,15.8µM*
COc1ccc(-c2coc3cc(O)ccc3c2=O)c(OC)c1,/,/,/,9.8%,-0.7%,/
Cc1ccc(CSc2nnc(-c3cccs3)n2C)cc1,-0.7%,14.6%,>57,-0.3%,2.5%,-1.6%
SMILES,Hsp90 Hop PPI,Tau fil binding,PK Bst,ERK AVP block,ALOX15 inhib,FLuc inh
O=C(CSc1nc(-c2ccccc2)cs1)NC(=O)NCc1ccco1,-24.8%,13.3%,>57,25.1µM*,-16.2%,-0.5%
COc1ccc(C(CC(=O)Nc2nccs2)n2cccc2)cc1 (stereo not given),-5.0%,-0.7%,/,21.5%,5.9%,15.8µM*
CCc1ccc2c(O)c3c(cc2c1C(=O)OC)C(=O)c1c(O)ccc(O)c1C3=O,/,/,/,5.8%,-2.9%,/
O=C(c1cc(-c2ccncc2)nc2ccc(Br)cc12)N1CCN(c2ccccn2)CC1,-12.6%,31.6µM*,?,-25.8%,-8.5%,0.4%
COc1ccc(C(c2nnnn2Cc2ccc(F)cc2)N2CCN(c3ccccc3)CC2)cc1 (stereo not given),-8.2%,-2.2%,>57,-12.3%,-5.1%,0.3%
Nc1ncnc2nc(-c3ccc(C[P+](c4ccccc4)(c4ccccc4)c4ccccc4)cc3)[nH]c12,-4.8%[11 µM],49.8%[11.4 µM],/,-3.8%[11.5 µM],7.9%[11.4 µM],0.8%[11.4 µM]
Nc1ccccc1N=Nc1c(S(=O)(=O)O)cc2cc(S(=O)(=O)O)cc(O)c2c1O,?,-14.9%[11.4 µM],/,-3.4%[11.5 µM],6.3%[11.4 µM],?
N/C(CSc1nc(-c2ccccc2)c(-c2ccccc2)o1)=N\O,-9.6%,-0.3%,/,31.6µM*,12.6µM*,-6.7%
Cc1cc(OCCCCCNCCO)cc(C)c1Cl,1.2%[11 µM],2.51µM*,/,39.8µM*,-28.8%[11.4 µM],0.5%
COc1cc([C@@H]2c3cc4c(cc3[C@@H](O[C@@H]3O[C@H]5CO[C@@H](C)O[C@@H]5[C@@H](O)[C@H]3O)[C@@H]3COC(=O)[C@@H]23)OCO4)cc(OC)c1O,-0.4%,-64.8%,/,19.5%,-29.8%[25.6 µM],?
COc1ncc2nc(-c3ccc(F)cc3)c(=O)n(C)c2n1,1.3%,204.4%,/,3.9%,2.0%,1.3%[11.4 µM]
COc1ccccc1N1CCN(C(=O)CCc2ccc(S(=O)(=O)NC(C)C)cc2)CC1,3.5%,-4.0%,>57,-27.3%,1.2%,2.4%
N#CCSc1nc(Nc2ccc3c(c2)OCO3)c2ccccc2n1,-1.5%,8.4%,/,31.6µM*,?,-0.5%
CN[C@H]1[C@H](O)[C@@H](O[C@@H]2[C@H](O)[C@@H](O[C@H]3OC(CN)=CC[C@H]3N)[C@@H](N)C[C@H]2N)OC[C@@]1(C)O,-4.4%[26 µM],-1.9%[25.6 µM],/,-0.3%[25.7 µM],14.2%[25.6 µM],6.4%[25.5 µM]
Cc1cc(O)c(C)c(O)c1C(=O)O,/,/,/,4.3%,-0.7%,/
CCCCCCN(C(=O)CCCCCN1C(=O)NC(C2CC2)C(C(=O)OCc2ccccc2)=C1C)C(C(=O)NCCCC)c1ccc(OCC(=O)OC)c(C(=O)OC)c1 (stereo not given),-7.3%,32.3%,/,18.8%,-24.8%,/
Cc1cc(C(=O)CN2C(=O)c3ccccc3S2(=O)=O)c(C)n1-c1ccccc1,-8.5%,-7.6%,?,0.8%,-5.0%,7.94µM*
CCCCN(CCCC)c1nc2ccccc2nc1C(C#N)C(=O)NCCCOC (stereo not given),/,/,>25.6,/,/,1.2%[25.5 µM]
Cc1cc2nnc(SC(C)C#N)n2c2ccccc12 (stereo not given),-1.7%,4.2%,>57,-17.6%,-16.2%,-1.5%
O=S(=O)(/C=C/c1ccccc1)Nc1ccc(N2CCOCC2)cc1,-9.8%,25.1µM*,/,-7.3%,?,-0.7%
O=S(=O)(O)c1cc(S(=O)(=O)O)c2c(N=Nc3cccc4ccccc34)c(O)ccc2c1,?,3.98µM*,/,?,-6.4%[11.4 µM],?
COc1ccc(-n2c(SC3CCOC3=O)nc3ccccc32)cc1 (stereo not given),-4.2%,-11.5%,>57,-26.3%,-9.5%,0.6%
